# A selection: hits, their analogues and other compounds. The true share with any hit is near 21%.
# Shiga inhibitor: A qHTS for Small Molecule Inhibitors of Shiga Toxin; Vero cells, Shiga toxin protein synthesis inhibition reporter; inhibition, % at 38.7 µM; hit rate 9.2% among 290,000; AID 2315, 2010; in the data active = inhibition mostly above about 28%, no sharp cut-off; inactive = mostly below about 43%; note: 0% is about no effect
# Pf growth 48h: Primary qHTS for delayed death inhibitors of the malarial parasite plastid, 48 hour incubation; AID 504832, 2011; P. falciparum luciferase growth in erythrocytes, 48 h; Potency, µM (top dose mostly 28.7 µM), for inactives: at the top dose activity change, negative = inhibition, hits mostly inhibitors; hit rate 5.9% among 310,000; note: potency is the fitted concentration of half-maximal effect; % is set by controls: 0 for no effect and ±100 for the full control effect
#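 A one-generation exposure of luciferase-tagged malaria parasites in RPMI 1640/Albumax erythrocyte culture, 37 C and 5% CO2. Inhibition is inferred from decreased luminescence after adding detection reagent.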
# Pf growth 96h: Primary qHTS for delayed death inhibitors of the malarial parasite plastid, 96 hour incubation; P. falciparum luciferase reporter growth, 96 h; Potency, µM (highest dose often 28.7 µM), inactives show at the highest dose activity change, negative = inhibition, actives largely listed as inhibitors; hit rate 6.9% among 320,000; AID 504834, 2011; note: potency is the fitted concentration of half-maximal effect; % is set by controls: 0 for no effect and ±100 for the full control effect
#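 Cell-based qHTS: luciferase-tagged P. falciparum in erythrocytes (2% hematocrit, 0.05% parasitemia final) incubated with compounds for 96 hours, 37 C, 5% CO2; luciferase detection reagent then added and luminescence measured.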
# NS1 function inh: qHTS Assay for Inhibitors of Influenza NS1 Protein Function; hit rate 0.4% among 270,000; AID 2326, 2010; Potency, µM (series often up to 46.1 µM), without a hit: top-dose activity, positive = more growth; calls by dose curve; note: potency is the fitted concentration of half-maximal effect; actives are rising curves; nearly all actives have a fitted effect of over 50% in size
#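 In this qHTS, NS1 from influenza A is expressed in budding yeast, where it slows growth. Cells are switched from glucose to 2% galactose medium (pH 6.0, -URA), treated with compound, and growth recovery is read at OD600.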
# Giardia FBPA inh: qHTS Assay for Inhibitors of Fructose-1,6-bisphosphate Aldolase from Giardia Lamblia | A8B2U2 | purified Giardia FBPA | hit rate 0.71% among 290,000 | Potency, µM (titrated, usually from 59.6 µM), without a hit: at the highest dose activity, negative = inhibition, actives largely listed as inhibitors | AID 2451, 2010; note: potency is the fitted concentration of half-maximal effect; % is set by controls: 0 for no effect and ±100 for the full control effect; nearly all actives have a fitted effect of over 55% in size
# Target sequence (A8B2U2 whole entry, looked up): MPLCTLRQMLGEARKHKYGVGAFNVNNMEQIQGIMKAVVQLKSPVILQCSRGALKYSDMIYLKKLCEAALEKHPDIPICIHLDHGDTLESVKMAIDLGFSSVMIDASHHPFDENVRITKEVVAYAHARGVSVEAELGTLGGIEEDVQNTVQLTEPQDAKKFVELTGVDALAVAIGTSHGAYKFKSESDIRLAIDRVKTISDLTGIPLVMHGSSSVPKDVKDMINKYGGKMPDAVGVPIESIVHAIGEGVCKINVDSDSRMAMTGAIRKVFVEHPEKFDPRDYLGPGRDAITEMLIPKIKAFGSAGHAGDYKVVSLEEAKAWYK
#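 40 nM FBPA preincubated 10 min at RT with compound (up to 57.5 uM final), then substrate plus GAPDH/TPI/NAD/arsenate coupling and diaphorase/resazurin added. Fluorescence read after 20 min at RT, 525/598 nm.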
# Cycloheximide cs: Cycloheximide Counterscreen for Small Molecule Inhibitors of Shiga Toxin | cell reporter, cycloheximide protein synthesis inhibition counterscreen | max response, % | hit rate 12% among 300,000 | AID 2314, 2010; in the data active = max response mostly above about 13%, no sharp cut-off; inactive = mostly below about 14%; note: read at 38.3 µM for the half of the compounds with a filed dose; 0% is about no effect
# Starred values were filed as active, the others as inactive; i = inactive; ? = inconclusive; . = not tested or not shown; [ ] = another dose, or the depositor's remark. Unless noted, calls come from the whole dose curve; as a rule, active = well fitted curve in the direction sought with a large enough effect; inconclusive = small, poorly fitted or top-dose-only effect, or another doubt; inactive = no such curve, though single readings can be large; an effect the other way counts as inactive or inconclusive.
SMILES,Shiga inhibitor,Pf growth 48h,Pf growth 96h,NS1 function inh,Giardia FBPA inh,Cycloheximide cs
CCc1ccc(/C=N/N2CCN(c3ccccn3)CC2)cc1,68*,139%,42%,12%,7%,37*
CC[C@H]1C2=C3C(CC[C@H]4C(OC)OC[C@](C)([C@@H]34)N(C(=O)OC(C)(C)C)C2)C(CO)C1CO (stereo partly specified),.,.,.,.,0%,.
Cc1nn(-c2ccccc2)c2c1C(c1ccc(Cl)cc1)N(c1ccccc1)C(=O)N2 (stereo unspecified),-13,13µM*,13µM*,4%,1%,-2
O=C(Nc1ccc(Oc2ccc(Cl)cc2)cc1)c1ncn[nH]1,-8,9.3µM*,36%,-20%,8%,-2
CCOC(=O)N1CCC(NC(=O)CCC(=O)c2ccccc2)CC1,-8,-9%,8.3µM*,-5%,6%,-2
CCOc1ccc2nc(N3CCC(C(=O)NC4CCCCC4)CC3)sc2c1,16,17%,-11%,3%,6%,14
COC(=O)c1ccc(C23CC2(C(NP(=O)(c2ccccc2)c2ccccc2)c2ccccc2)C3)cc1 (stereo unspecified),.,.,.,.,-7%,.
Cc1cnc(NC(=O)c2ccc3c(c2)C(=O)N(Cc2ccco2)C3=O)s1,3,0%,?,12%,4%,13*
COC(=O)/C(=C(/F)Sc1cc(C)c(O)c(C)c1)C(F)(F)F,-6,9.3µM*,.,-36%,6%,8
COC(=O)c1cc(NC(=O)c2cccc(Cl)c2)c(=O)oc1/C=C/Nc1cc(C)cc(C)c1,57*,i,44%,.,-2%,16
COc1cccc(CNC(=O)c2cc(C3CC3)nc3c2cnn3C(C)C)c1,.,4.7µM*,3.3µM*,.,.,.
COc1ccc(/C=N/n2c(N)nc3ccccc32)cc1OC,51,?,13%[5.75 µM],-13%,2%,29*
CC(C)N(CC#CCC(O)(c1ccccc1)c1ccccc1)C(C)C,-10,?,-2%,19%,-2%,-5
COc1cccc2sc(N3CCN(C(=O)c4ccc([N+](=O)[O-])o4)CC3)nc12,.,0.83µM*,0.74µM*,.,.,.
Cc1occc1-c1nnc(SCC(=O)Nc2ccccc2)n1CCc1ccccc1,-4,?,-11%,-32%,6%,12
COc1ccccc1N1CCN(Cc2cccc(OC)c2O)CC1,1,7.4µM*,?,-2%,-13%,0
COC(=O)c1c(-c2ccc(F)cc2)csc1NC(=O)c1ccco1,94*,-6%,?,1%,3%,61*
CC(O)CNc1nc2sc3c(c2c(=O)n1CCc1ccccc1)CCCCC3 (stereo unspecified),29,12µM*,0%,12%,-10%,18*
COc1ccc2c(CC(=O)NCc3cccs3)coc2c1,35,0%,?,-7%,3%,16
Cc1noc(C)c1-c1cncnc1Nc1ccccc1,.,.,.,.,0%,.
CC1(C(=O)OCc2cc(=O)n3cc(Br)ccc3n2)CC1(Cl)Cl (stereo unspecified),78*,297%,103%,-4%,-2%,36*
C=C(C)CSCc1nc2ccccc2[nH]1,54,17%,.,-31%,0%,37*
COC[C@H]1OC=C[C@@H](OC)[C@@H]1OC,.,.,.,.,0%,.
CCCCCO,.,36%,-13%,.,.,.
COc1ccc(/C=C/c2n[nH]c(=O)c(C#N)c2C)cc1,24,?,9%,-2%,-2%,4
SMILES,Shiga inhibitor,Pf growth 48h,Pf growth 96h,NS1 function inh,Giardia FBPA inh,Cycloheximide cs
COc1ccc(NS(=O)(=O)c2cccc(C(=O)NNC(=O)CNC(=O)c3ccc(C)cc3)c2)cc1,.,8%,-8%,.,.,.
CC(OC(=O)c1ccc2c(c1)OCCO2)C(=O)NC1CCCCC1C (stereo unspecified),.,-24%,-1%,.,.,.
O=C(Nc1cccnc1Cl)c1cccc(F)c1,6,14%,49%,7%,0%,10
O=C(c1cc(-c2cccnc2)nc2ccccc12)N1CCCc2ccccc21,-6,?,10µM*,-20%,-1%,-4
CC(C)(C)C1=CC(=O)C(=O)C(C(C)(C)C)=C1,-3,-20%,-26%,-19%,7.1µM*,1
CC(C)C(=O)Nc1cccc(NC(=S)NC(=O)c2cccs2)c1,75*,99%,31%,12%,.,33*
Cc1ccc(Cl)cc1NC(=O)COc1ccccc1,30,16%,22%,-2%,8%,16*
C=CCNC(=S)N/N=C(\C)c1cccc(OC)c1,22,-16%,?,-25%,-29%,10
COC(c1ccccc1)c1nnc(CCC(=O)N2CCCCCCC2)o1 (stereo unspecified),33,-18%,?,7%,7%,11*
CN(C)C(/C=C/Nc1ccccc1F)=C(C#N)C#N,8,12%,11%,10%,-11%,7
O=C(Nc1ccc(F)cc1F)c1ccccc1NC(=O)C1CC=CCC1C(=O)O (stereo unspecified),33,-3%,?,-1%,.,27
COC(=O)c1sc(NC(=O)c2ccc(C)o2)nc1C,147*,230%,?,-24%,7%,47*
CCc1cccc(C)c1Nc1nc2ccccc2n2cnnc12,-6,.,20%,0%,10%,-6
Cc1ccc(/C=C/c2ccc3cccc(O)c3n2)s1,95*,-26%,-51%,-12%,-1%,58*
CC1CCCN(S(=O)(=O)c2ccc(C(=O)Nc3sc4c(c3C(N)=O)CCN(C)C4)cc2)C1 (stereo unspecified),-12,?,?,-7%,.,-3
O=S(=O)(O)c1cc(N=[N+]([O-])c2cc(S(=O)(=O)O)c3ccccc3c2)cc2ccccc12,.,.,.,-3%,.,.
COc1cc2c(cc1OC)-c1cc(NC3CCCC3)nc(=O)n1CC2,-16,?,6%[5.75 µM],-13%,-3%,-1
COc1ccccc1C(=O)NCCC(=O)Nc1nc2ccccc2[nH]1,.,3%,16%,.,.,.
CCNc1nc(NCC)n2c(SCC(=O)Nc3ccccc3)nnc2n1,-8,-20%,?,-1%,2%,5
CC(C)(C)NC(=O)COC(=O)c1ccccc1OCC(=O)Nc1ccc(Br)cc1,35*,-3%,-21%,-8%,-4%,17*
C=CCN(c1cccc(C(F)(F)F)c1)S(=O)(=O)c1cccc(C(=O)OCC(=O)NCCC)c1,-8,?,13µM*,2%,2%,-1
CN(C)C(CNC(=O)c1coc2ccccc2c1=O)c1ccccc1 (stereo unspecified),22,0%,5%,3%,.,14
CC(C)c1nnc(SCC(=O)NCc2ccco2)n1C,-14,1%,18%,5%,-10%,-2

# Bioassay records deposited in PubChem by National Center for Advancing Translational Sciences (NCATS).
